Assay results as given in PMC6792352, “Limited Chemical Structural Diversity Found to Modulate Thyroid Hormone Receptor in the Tox21 Chemical Library” (Environmental Health Perspectives, 2019).
Read-outs that look alike come from different tables or passages of the source. Over roughly 7,300 compounds, “AC50” has its median near 90,000 nM; the lowest 2% begin near 20,000 nM. This is one part of the list.

Tested on: thyroid hormone receptor (endogenous TRα and TRβ)
Set-up: species or system GH3-TRE-Luc (rat pituitary); GH3-TRE-Luc luciferase reporter transactivation, agonist mode, qHTS; RXR ligands can also activate indirectly

Structure (SMILES)	AC50 (read-out: TR_LUC_GH3_Agonist_AC50, agonist mode, primary qHTS, 24 h)	AC50 (read-out: TR_LUC_GH3_Agonist_AC50, agonist mode, primary qHTS, 24 h, TR_LUC_GH3_Agonist_AC50 (uM))
O=C(O)Cc1cc(I)c(Oc2ccc(O)c(I)c2)c(I)c1 [Tiratricol]	0.000154 µM	
Cc1ccc(O)cc1 [Cresol]		25 µM
